Results published in the antibiotic and cytotoxicity screens of Wong et al. (2023).
The campaign covered roughly 39,000 compounds. About 1,500 (3.8%) were called active. What follows is part of a selection rich in actives, with near analogues and random picks from the rest.

These compounds were tested on HSkMC (human skeletal muscle cells) (assay: cytotoxicity call (relative viability < 0.9)). Settings: 10 µM.
`COc1cc(C)c(C(=O)Oc2cc(C)c(C(=O)O)c(O)c2)c(O)c1` was tested, and the cytotoxicity call was “inactive”.
With `N=c1ccn2c(n1)O[C@H]1[C@H](O)[C@@H](CO)O[C@H]12` the cytotoxicity call was “active”.
In the case of `C[C@H]1CN([C@@H](C)CO)C(=O)c2cccc(NC(=O)C3CC3)c2O[C@H]1CN(C)C(=O)Nc1ccc2c(c1)OCO2`, the cytotoxicity call is reported as “inactive”.
For `O=C(Nc1cc(C(F)(F)F)cc(C(F)(F)F)c1)Nc1c(Br)cc(Br)cc1-c1nn[nH]n1`, the cytotoxicity call was “inactive”.
For `CC(C)NC(=O)N(C)C[C@@H]1Oc2ccc(NS(=O)(=O)c3cn(C)cn3)cc2CC(=O)N([C@H](C)CO)C[C@H]1C`, the cytotoxicity call was “inactive”.
With `C[C@H]1CN([C@@H](C)CO)C(=O)c2cccc(NC(=O)CCCCCC(=O)Nc3ccccc3N)c2O[C@H]1CN(C)Cc1ccc(-c2ccccc2)cc1` the cytotoxicity call was “inactive”.
In the case of `C=C1c2cccc(O)c2C(=O)C2=C(O)[C@]3(O)C(O)=C(C(N)=O)C(=O)[C@@H](N(C)C)[C@@H]3[C@@H](O)[C@H]12`, the cytotoxicity call is reported as “inactive”.
`CC[C@@]1(O)C(=O)OCc2c1cc1n(c2=O)Cc2c-1nc1cc(F)c(C)c3c1c2[C@@H](N)CC3` was tested, and the cytotoxicity call was “active”.
With `COCC(=O)Nc1ccc2c(c1)OC[C@@H](C)N(C(=O)Cc1cccnc1)C[C@@H](C)[C@@H](OC)CN(C)C2=O` the cytotoxicity call was “inactive”.
For `C[C@H](CO)N1C[C@H](C)[C@H](CN(C)C(=O)Nc2ccc(F)cc2)Oc2ccc(NC(=O)Nc3cccc4ccccc34)cc2C1=O`, the cytotoxicity call was “inactive”.
`Cc1ccc(Oc2ccc(CN)cc2)cc1` was tested, and the cytotoxicity call was “inactive”.
In the case of `C[C@@H]1CN([C@@H](C)CO)C(=O)c2cc(NC(=O)Nc3ccccc3)ccc2O[C@@H](C)CCCCO[C@H]1CN(C)S(=O)(=O)c1cccs1`, the cytotoxicity call is reported as “inactive”.
For `COCC(=O)Nc1ccc2c(c1)C(=O)N(C)[C@H]1CC[C@@H](CC(=O)NCc3ccccc3Cl)O[C@@H]1CO2`, the cytotoxicity call was “inactive”.
For `O=C(NC1Cc2ccccc2C1)[C@H]1[C@H](CO)[C@H]2Cn3c(cccc3=O)[C@H]2N1C(=O)c1cnccn1`, the cytotoxicity call was “inactive”.
`C=C1C[C@@H]2CC[C@@]34C[C@H]5O[C@H]6[C@@H](O3)[C@H]3O[C@H](CC[C@@H]3O[C@H]6[C@H]5O4)CC(=O)C[C@@H]3[C@@H](OC)[C@@H](C[C@H](O)CN)O[C@H]3C[C@H]3O[C@@H](CC[C@@H]1O2)C[C@@H](C)C3=C` was tested, and the cytotoxicity call was “active”.
With `Cn1nnnc1SCC(=O)Nc1ncccn1` the cytotoxicity call was “inactive”.
In the case of `C[C@H]1CN([C@@H](C)CO)C(=O)c2c(c3ccccc3n2C)-c2ccccc2CO[C@@H]1CN(C)Cc1ccc(C(F)(F)F)cc1`, the cytotoxicity call is reported as “inactive”.
For `O=C1O[C@@H](c2ccccc2)[C@@H](c2ccccc2)N2[C@@H](c3ccccc3OCCO)[C@]3(C(=O)Nc4ccc(C#CC5=CCCCC5)cc43)[C@@H](C(=O)O)[C@H]12`, the cytotoxicity call was “inactive”.
For `C[C@@H]1CCCCO[C@H](CN(C)CC2CCCCC2)[C@H](C)CN([C@@H](C)CO)C(=O)c2cc(NS(=O)(=O)c3ccc(Cl)cc3)ccc2O1`, the cytotoxicity call was “active”.
`Nc1ccn([C@@H]2O[C@H](CO)[C@@H](O)[C@H]2O)c(=O)n1` was tested, and the cytotoxicity call was “inactive”.
For `C[C@@H]1CN([C@@H](C)CO)C(=O)c2cc(NC(=O)Cc3cn(C)c4ccccc34)ccc2O[C@@H]1CN(C)C(=O)Nc1cccc2ccccc12`, the cytotoxicity call was “active”.
In the case of `Cc1noc(C)c1S(=O)(=O)Nc1ccc2c(c1)C(=O)N([C@H](C)CO)C[C@@H](C)[C@H](CN(C)S(=O)(=O)c1cn(C)cn1)OCCCC[C@@H](C)O2`, the cytotoxicity call is reported as “inactive”.
In the case of `CN(C)CCOC(=O)COc1ccc(Cl)cc1.Cl`, the cytotoxicity call is reported as “inactive”.
In the case of `N=C(N)SCc1csc(N)n1`, the cytotoxicity call is reported as “inactive”.
For `OC[C@H]1CC[C@@H]2O[C@H](CCc3ccc(C#Cc4ccccc4)cc3)[C@H](n3cc(-c4ccccc4)nn3)C[C@@H]2O1`, the cytotoxicity call was “active”.
For `O=C([C@H]1[C@H](CO)[C@H]2Cn3c(cccc3=O)[C@H]2N1C(=O)C1CCCC1)N1CCOCC1`, the cytotoxicity call was “inactive”.
With `N[C@@H]1CC[C@@H](CCn2cc(-c3cccc(F)c3)nn2)O[C@H]1CO` the cytotoxicity call was “inactive”.
`C[C@@H]1CCCCO[C@@H](CN(C)C(=O)NC2CCCCC2)[C@@H](C)CN([C@H](C)CO)C(=O)c2cc(NC(=O)CCCCCC(=O)Nc3ccccc3N)ccc2O1` was tested, and the cytotoxicity call was “inactive”.
With `COc1ccc(CN(C)C[C@@H]2Oc3ccc(NS(=O)(=O)c4cn(C)cn4)cc3CC(=O)N([C@H](C)CO)C[C@H]2C)cc1` the cytotoxicity call was “inactive”.
In the case of `C[C@H]1CN([C@@H](C)CO)C(=O)c2cc(NC(=O)NC3CCCCC3)ccc2O[C@@H]1CN(C)Cc1ccc(-c2ccccc2)cc1`, the cytotoxicity call is reported as “inactive”.
For `C[C@@H]1CN([C@@H](C)CO)C(=O)c2cc(C#CC3(O)CCCC3)cnc2O[C@@H]1CN(C)C(=O)C1CCOCC1`, the cytotoxicity call was “inactive”.
`C[C@H]1CN([C@@H](C)CO)C(=O)Cc2cc(NC(=O)Nc3ccccc3)ccc2O[C@@H]1CN(C)Cc1ccc(Cl)c(Cl)c1` was tested, and the cytotoxicity call was “active”.
For `C[C@H](CO)N1C[C@H](C)[C@H](CN(C)Cc2ccc3c(c2)OCO3)OCCCC[C@H](C)Oc2ccc(NC(=O)Nc3ccc(C(F)(F)F)cc3)cc2C1=O`, the cytotoxicity call was “active”.
With `C[C@H](CO)N1C[C@H](C)[C@H](CN(C)S(=O)(=O)c2ccccc2)OCCCC[C@H](C)Oc2ccc(NS(C)(=O)=O)cc2C1=O` the cytotoxicity call was “inactive”.
`C[C@@H]1CN([C@@H](C)CO)C(=O)c2cc(NS(C)(=O)=O)ccc2O[C@H]1CN(C)Cc1ccc(C(=O)Nc2ccccc2N)cc1` was tested, and the cytotoxicity call was “inactive”.
In the case of `C[C@H](CO)N1C[C@H](C)[C@H](CN(C)Cc2ccc3c(c2)OCO3)Oc2c(NC(=O)Nc3ccc(C(F)(F)F)cc3)cccc2C1=O`, the cytotoxicity call is reported as “inactive”.
For `C[C@H](CO)N1C[C@H](C)[C@@H](CN(C)Cc2ccc(Oc3ccccc3)cc2)Oc2ccc(NC(=O)Nc3ccc(F)cc3)cc2CC1=O`, the cytotoxicity call was “inactive”.
With `C[C@@H]1CN([C@@H](C)CO)C(=O)c2cc(NC(=O)NC3CCCCC3)ccc2O[C@@H](C)CCCCO[C@H]1CN(C)C(=O)Nc1ccc2c(c1)OCO2` the cytotoxicity call was “active”.
For `COc1ccc(S(=O)(=O)Nc2ccc3c(c2)C(=O)N([C@H](C)CO)C[C@H](C)[C@H](CN(C)C(=O)Nc2ccc(F)cc2)OCCCC[C@H](C)O3)cc1`, the cytotoxicity call was “inactive”.
For `C[C@@H]1CCCCO[C@@H](CN(C)Cc2ccc(Cl)c(Cl)c2)[C@H](C)CN([C@H](C)CO)C(=O)c2cc(NC(=O)CCC(F)(F)F)ccc2O1`, the cytotoxicity call was “inactive”.
For `C[C@H]1CN([C@@H](C)CO)C(=O)c2cc(NC(=O)Nc3ccc(C(F)(F)F)cc3)ccc2O[C@H]1CN(C)S(=O)(=O)c1ccc(F)cc1`, the cytotoxicity call was “inactive”.
`Cc1nn(C)c(Cl)c1S(=O)(=O)NC(=O)[C@@]1(C)CCN1C(=O)c1ccccc1CCc1ccccc1` was tested, and the cytotoxicity call was “inactive”.
With `Cc1ccc(S(=O)(=O)Nc2ccc3c(c2)CC(=O)N([C@H](C)CO)C[C@H](C)[C@H](CN(C)Cc2ccc(-c4ccccc4)cc2)O3)cc1` the cytotoxicity call was “inactive”.
`C[C@@H]1CCCCO[C@H](CN(C)S(=O)(=O)c2cn(C)cn2)[C@H](C)CN([C@@H](C)CO)C(=O)c2cc(NC(=O)Nc3ccc(C(F)(F)F)cc3)ccc2O1` was tested, and the cytotoxicity call was “inactive”.
For `Cc1noc(C)c1CC(=O)N1CCCC[C@@H]1CCOc1cccc(CN(C)Cc2cccc3cccnc23)c1`, the cytotoxicity call was “inactive”.
With `C[C@@H]1CN([C@@H](C)CO)C(=O)c2cccc(NC(=O)Nc3cccc4ccccc34)c2O[C@@H]1CN(C)Cc1ccc(Cl)c(Cl)c1` the cytotoxicity call was “inactive”.
With `COc1ccc(NC(=O)Nc2cccc3c2O[C@@H](CN(C)CC2CCCCC2)[C@H](C)CN([C@@H](C)CO)C3=O)cc1` the cytotoxicity call was “inactive”.
With `COc1ccc(NC(=O)Nc2ccc3c(c2)C(=O)N([C@H](C)CO)C[C@H](C)[C@@H](CN(C)Cc2ccc4c(c2)OCO4)OCCCC[C@H](C)O3)cc1` the cytotoxicity call was “inactive”.
`C[C@H](CO)N1C[C@H](C)[C@H](CN(C)Cc2ccc(C(=O)O)cc2)Oc2ccc(NC(=O)c3ccncc3)cc2C1=O` was tested, and the cytotoxicity call was “inactive”.
For `Cc1noc(C)c1S(=O)(=O)Nc1ccc2c(c1)CC(=O)N([C@@H](C)CO)C[C@@H](C)[C@@H](CN(C)Cc1ccc(-c3ccccc3)cc1)O2`, the cytotoxicity call was “inactive”.
`C[C@@H]1CN([C@H](C)CO)C(=O)c2cc(N(C)C)ccc2O[C@@H](C)CCCCO[C@H]1CN(C)C(=O)Nc1cccc2ccccc12` was tested, and the cytotoxicity call was “inactive”.
In the case of `CCCN(C)C[C@H]1OCCCC[C@H](C)Oc2ccc(NS(=O)(=O)c3cn(C)cn3)cc2C(=O)N([C@H](C)CO)C[C@H]1C`, the cytotoxicity call is reported as “inactive”.
`C[C@H]1CN([C@@H](C)CO)C(=O)Cc2cc(NC(=O)Nc3ccc(C(F)(F)F)cc3)ccc2O[C@@H]1CN(C)Cc1ccc(-c2ccccc2)cc1` was tested, and the cytotoxicity call was “active”.
For `O=C(NO)c1cccc(C(=O)N/N=C/c2cc(I)cc(I)c2O)c1`, the cytotoxicity call was “inactive”.
With `C[C@H](CO)N1C[C@H](C)[C@@H](CN(C)C(=O)NC2CCCCC2)Oc2ccc(NC(=O)Nc3ccc(C(F)(F)F)cc3)cc2CC1=O` the cytotoxicity call was “inactive”.
For `C[C@@H]1CN([C@H](C)CO)C(=O)c2cc(NS(=O)(=O)c3ccccc3)ccc2O[C@H]1CN(C)S(C)(=O)=O`, the cytotoxicity call was “inactive”.
In the case of `O=C1CN(C(=O)c2ccccc2)C(=S)N1`, the cytotoxicity call is reported as “inactive”.
With `CCCCCCCCCCCCC[N+](C)(C)Cc1ccccc1.O.[Cl-]` the cytotoxicity call was “active”.
For `COc1cccc(-c2cnc3c(c2)C(=O)N([C@H](C)CO)C[C@H](C)[C@H](CN(C)S(=O)(=O)c2cccs2)O3)c1`, the cytotoxicity call was “inactive”.
In the case of `CC(C)NC(=O)N1Cc2cc(C(=O)NC3Cc4ccccc4C3)nc(-c3cccc(-c4cccnc4)c3)c2[C@@H]1CCO`, the cytotoxicity call is reported as “active”.
With `COc1ccc(C#Cc2cnc3c(c2)C(=O)N([C@@H](C)CO)C[C@H](C)[C@H](CN(C)CC2CCOCC2)O3)cc1` the cytotoxicity call was “inactive”.
With `C[C@H]1CN([C@@H](C)CO)C(=O)c2cccc(NC(=O)C3CCCCC3)c2O[C@H]1CN(C)Cc1ccc(Oc2ccccc2)cc1` the cytotoxicity call was “inactive”.
`C[C@@H]1CN([C@@H](C)CO)C(=O)Cc2cc(NC(=O)Nc3ccc(C(F)(F)F)cc3)ccc2O[C@@H]1CN(C)Cc1ccc(Cl)c(Cl)c1` was tested, and the cytotoxicity call was “active”.
`C[C@@H]1CN([C@H](C)CO)C(=O)Cc2cc(NC(=O)Nc3ccc4c(c3)OCO4)ccc2O[C@@H]1CN(C)C(=O)Nc1cccc2ccccc12` was tested, and the cytotoxicity call was “inactive”.
With `COCCC(=O)NS(=O)(=O)c1ccccc1` the cytotoxicity call was “inactive”.
With `C[C@@H]1CN([C@H](C)CO)C(=O)Cc2cc(NC(=O)CCC(F)(F)F)ccc2O[C@H]1CN(C)Cc1ccc(-c2ccccc2)cc1` the cytotoxicity call was “inactive”.
For `Cc1cccc2ccccc12`, the cytotoxicity call was “inactive”.
For `Cc1cc(C(=O)Nc2cccc3c2O[C@@H](CN(C)C(=O)Nc2ccccc2)[C@@H](C)CN([C@@H](C)CO)C3=O)n(C)n1`, the cytotoxicity call was “inactive”.
`C[C@H]1CCCCO[C@@H](CN(C)Cc2ccccc2)[C@@H](C)CN([C@@H](C)CO)C(=O)c2cc(NC(=O)Nc3cccc4ccccc34)ccc2O1` was tested, and the cytotoxicity call was “active”.
In the case of `C[C@@H]1CN([C@@H](C)CO)C(=O)Cc2cc(NC(=O)CCCN(C)C)ccc2O[C@H]1CN(C)S(=O)(=O)c1ccccc1`, the cytotoxicity call is reported as “inactive”.
`O=c1[nH]cc(/N=C/c2ccncc2)c(=O)[nH]1` was tested, and the cytotoxicity call was “inactive”.
For `COCC#Cc1ccc2c(c1)O[C@@H](CN(C)C(=O)C1CCOCC1)[C@H](C)CN([C@@H](C)CO)S2(=O)=O`, the cytotoxicity call was “inactive”.
With `C[C@@H]1CN([C@@H](C)CO)C(=O)c2cc(NC(=O)NC3CCCCC3)ccc2O[C@@H](C)CCCCO[C@H]1CN(C)Cc1ccc(C(F)(F)F)cc1` the cytotoxicity call was “inactive”.
